{"source": "PubChem BioAssay AID504397", "about": "(Broad Institute, 2011)", "experiment": "mammalian cell cytotoxicity, dose response, cytotoxicity control, plate reader, cherry-pick samples (AID 504397)", "note": "Entries with a potency or affinity are not part of this list. The source made the active and inactive calls. No rule for the calls is given here."}
{"compound": "CCOC(=O)[C@@H]1[C@H]2COc3ccc(Br)cc3[C@@H]2N2C(=O)N(c3cccc(C)c3)C(=O)[C@]12C", "values": [{"measurement": "outcome", "value": "inactive"}]}
